Source: PubChem BioAssay
For part of these data: Results with a measured potency or affinity are listed apart. Active and inactive are the calls of the source.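 The calls were made as follows, unless noted: active = primary screen activator hit with a dose response curve and TRPC4 channel activation at any tested dose; inactive = no activation, no dose response, or not a primary hit.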

Assays:
[1] = test system: TRPC4 beta (transient receptor potential cation channel C4), mouse; assay: activators of mouse TRPC4 channel, confirmation, cell-based, Fluo4 calcium, HEK293 TRPC4beta/mu-opioid, duplicates, 10 µM (AID 2426;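 active = fluorescence ratio normalized to control raised more than 50% in primary screen plus both repeat runs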;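 as to activation: percent rise of integrated ratio over buffer wells lacking compound which define 0%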); settings: Fluo4 calcium fluorescence, at 10 µM; stronger effect = higher value
[2] = test system: transient receptor potential cation channel C4 beta (TRPC4), mouse; assay: activators of mouse TRPC4 channel, confirmation, cell-based, second round, Fluo4, HEK293 TRPC4beta/mu-opioid, 1 µM (AID 2461;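 active = primary screen active and over 50% activation in each of two duplicate runs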); settings: Fluo4 calcium fluorescence, at 1 µM; stronger effect = higher value
[3] = test system: TRPC4 (transient receptor potential cation channel C4 beta), mouse; assay: positive allosteric modulators of mouse TRPC4, confirmation, cell-based, second round, Fluo-4, HEK293 TRPC4beta/mu-opioid, 1 µM (AID 2554;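 active = primary screen hit whose fluorescence ratio, in both repeats, exceeds the weak agonist control mean by 3 SD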); settings: DAMGO EC20, Fluo-4 calcium flux, at 1 µM; stronger effect = higher value
[4] = test system: TRPC4 beta (transient receptor potential cation channel C4), mouse; assay: positive allosteric modulators of mouse TRPC4, confirmation, cell-based, Fluo-4, HEK293 TRPC4beta/mu-opioid (AID 2555;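 active = primary screen hit whose calcium fluorescence ratio, in both repeats, exceeds the weak agonist control mean by 3 SD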); settings: DAMGO EC20, Fluo-4 calcium flux, at 10 µM; stronger effect = higher value
[5] = biological target: Short transient receptor potential channel 4 (Mus musculus) (UniProt Q9QUQ5); assay: inhibitors of mouse TRPC4 channel, confirmation, cell-based, Fluo4, HEK293 TRPC4beta/mu-opioid (AID 2636;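 active = calcium signal cut by more than 3 SD below the full-agonist control yet still positive, in both repeats and the earlier primary screen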); settings: DAMGO, Fluo4 calcium flux, at 10 µM; stronger effect = higher value
[6] = biological target: Short transient receptor potential channel 4 (Mus musculus) (UniProt Q9QUQ5); assay: inhibitors of mouse TRPC4 channel, confirmation, cell-based, second round, Fluo4, HEK293 TRPC4beta/mu-opioid, 1 µM (AID 2637;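 active = calcium signal ratio cut to more than 3 SD under the fully stimulated control mean yet still positive, in both repeats and the primary screen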); settings: Fluo4 calcium flux, DAMGO, at 1 µM; stronger effect = higher value
[7] = biological target: Short transient receptor potential channel 4 (Mus musculus) (UniProt Q9QUQ5); assay: mouse TRPC4 channel activators, dose response, cell-based, HEK293 TRPC4/mu-opioid, Fluo-4 calcium (AID 434937)
[8] = biological target: Short transient receptor potential channel 4 (Mus musculus) (UniProt Q9QUQ5); assay: TRPC4 positive allosteric modulators, dose response, cell-based, HEK293 TRPC4/mu-opioid, Fluo-4 calcium, EC20 DAMGO (AID 434941;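 active = earlier screen potentiator hit that boosts the TRPC4 ion channel at some dose, with a dose response; inactive = no potentiation, no dose response, or not a prior hit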;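 also: calcium entry triggered by an EC20 dose of DAMGO at the co-expressed mu-opioid receptor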)
[9] = biological target: Short transient receptor potential channel 4 (Mus musculus) (UniProt Q9QUQ5); assay: mouse TRPC4 channel inhibitors, dose response, cell-based, HEK293 TRPC4/mu-opioid, Fluo-4 calcium (AID 434942;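 active = primary screen inhibitor hit that blocks the TRPC4 channel at some tested dose, yielding a dose curve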)
[10] = biological target: Short transient receptor potential channel 6 (Mus musculus) (UniProt Q61143); assay: inhibition of mouse TRPC6 channel, confirmation, selectivity assay for TRPC4 inhibitor project, cell-based, HEK293, membrane potential dye, duplicate (AID 434948;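 active = active in primary screen and both duplicates, each dropping signal beyond three positive-control SD with fluorescence still positive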); settings: HEK293 TRPC6, membrane potential dye fluorescence, at 10 µM, stimulated with maximal-effect acetylcholine; stronger effect = higher value
[11] = biological target: Short transient receptor potential channel 6 (Mus musculus) (UniProt Q61143); assay: activation of mouse TRPC6 channel, confirmation, selectivity assay for TRPC4 activator project, cell-based, HEK293, membrane potential dye, duplicate (AID 434950;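 active = membrane potential signal rise above negative control mean plus 3 SD in both duplicates, also active in the earlier TRPC4 screen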); settings: HEK293 TRPC6, membrane potential fluorescence, at 10 µM; stronger effect = higher value
[12] = biological target: Short transient receptor potential channel 6 (Mus musculus) (UniProt Q61143); assay: TRPC6 potentiation by TRPC4 potentiator hits, confirmation, selectivity assay for TRPC4 potentiator project, HEK293 cells, membrane potential dye, duplicate (AID 434952;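 active = compound raising the membrane signal above positive-control mean plus 3 SD in both repeats, and a primary screen hit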); settings: HEK293 TRPC6, membrane potential dye fluorescence, at 10 µM, maximal acetylcholine added after compound; stronger effect = higher value
[13] = biological target: Short transient receptor potential channel 4 (Mus musculus) (UniProt Q9QUQ5); assay: calcium flux activators in TRPC4/5HT1a cells, counter-screen for TRPC4 activator project, cell-based, second counter screen, HEK293 TRPC4/5HT1a, Fluo-4 (AID 434977;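 active = calcium signal rise above buffer-control mean plus 5 SD in both duplicates, and also a hit in the primary screen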;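 as to activation: plate controls were assay buffer for no effect and maximal serotonin response for full effect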); settings: Fluo-4 calcium flux, at 10 µM; stronger effect = higher value
[14] = calcium flux inhibitors in TRPC4/5HT1a cells, confirmation, counter-screen for TRPC4 inhibitor project, cell-based, second counter screen, HEK293 TRPC4/5HT1a, Fluo-4 (AID 434978;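 active = primary screen active whose calcium signal fell more than 3 SD beyond the full-serotonin control mean in both duplicate plates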;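 also: serotonin given first at submaximal then at maximal dose after compound preincubation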); settings: Fluo-4 calcium flux, at 10 µM, serotonin added to trigger calcium flux; stronger effect = higher value
[15] = test system: TRPC4 (mouse), co-expressed with 5HT1a in HEK293; assay: calcium flux potentiators in TRPC4/5HT1a cells, confirmation, counter-screen for TRPC4 potentiator project, cell-based, second counter screen, HEK293 TRPC4/5HT1a, Fluo-4 (AID 434979;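 active = signal rise over 3 SD above mean of control wells given weak agonist, in both repeats and first screen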); settings: Fluo-4 calcium flux, at 10 µM, serotonin added at its EC20 dose; stronger effect = higher value
[16] = calcium flux activation in mu-opioid HEK293 cells, confirmation, counter-screen for TRPC4 activator project, cell-based, HEK293 mu-opioid receptor line (AID 449723;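 active = hit in primary screen, with calcium signal over 5 SD above buffer well mean in both duplicates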;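 also: counter screen cells carry the mu-opioid receptor alone and lack TRPC4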); settings: Fluo-4 calcium fluorescence, at 10 µM; stronger effect = higher value
[17] = calcium flux enhancement in mu-opioid HEK293 cells, confirmation, counter-screen for TRPC4 allosteric potentiator project, cell-based, HEK293 mu-opioid receptor line (AID 449724;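 active = calcium signal rise more than 3 SD above the low-dose agonist control mean, in both duplicate plates and the primary screen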); settings: Fluo-4 calcium flux, at 10 µM, compound added before EC20 DAMGO stimulus; stronger effect = higher value

Short transient receptor potential channel 6 (Mus musculus), sequence (Q61143 whole entry, looked up): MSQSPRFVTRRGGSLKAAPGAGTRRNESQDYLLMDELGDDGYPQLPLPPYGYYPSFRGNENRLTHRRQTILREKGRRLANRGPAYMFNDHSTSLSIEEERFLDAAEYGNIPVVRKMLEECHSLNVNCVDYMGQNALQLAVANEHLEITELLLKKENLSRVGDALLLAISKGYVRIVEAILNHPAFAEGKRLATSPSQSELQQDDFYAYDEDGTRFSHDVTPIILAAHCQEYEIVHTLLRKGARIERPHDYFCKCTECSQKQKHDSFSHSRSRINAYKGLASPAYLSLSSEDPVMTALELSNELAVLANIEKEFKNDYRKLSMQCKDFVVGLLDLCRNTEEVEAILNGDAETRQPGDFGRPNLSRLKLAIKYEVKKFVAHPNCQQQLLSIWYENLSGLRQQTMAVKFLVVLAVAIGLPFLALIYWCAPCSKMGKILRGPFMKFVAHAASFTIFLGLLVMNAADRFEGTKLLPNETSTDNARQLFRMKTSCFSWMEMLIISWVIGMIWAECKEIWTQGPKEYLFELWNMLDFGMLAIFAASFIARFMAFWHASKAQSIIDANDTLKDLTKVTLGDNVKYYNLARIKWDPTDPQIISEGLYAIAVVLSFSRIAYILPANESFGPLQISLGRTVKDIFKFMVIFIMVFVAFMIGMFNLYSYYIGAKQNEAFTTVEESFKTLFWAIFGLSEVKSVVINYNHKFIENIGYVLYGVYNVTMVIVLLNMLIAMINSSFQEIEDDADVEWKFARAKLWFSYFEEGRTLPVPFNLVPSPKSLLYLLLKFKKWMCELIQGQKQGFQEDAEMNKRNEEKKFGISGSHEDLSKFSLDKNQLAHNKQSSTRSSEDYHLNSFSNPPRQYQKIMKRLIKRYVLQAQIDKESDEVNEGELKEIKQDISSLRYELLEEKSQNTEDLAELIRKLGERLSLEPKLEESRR
Short transient receptor potential channel 4 (Mus musculus), sequence (Q9QUQ5 whole entry, looked up): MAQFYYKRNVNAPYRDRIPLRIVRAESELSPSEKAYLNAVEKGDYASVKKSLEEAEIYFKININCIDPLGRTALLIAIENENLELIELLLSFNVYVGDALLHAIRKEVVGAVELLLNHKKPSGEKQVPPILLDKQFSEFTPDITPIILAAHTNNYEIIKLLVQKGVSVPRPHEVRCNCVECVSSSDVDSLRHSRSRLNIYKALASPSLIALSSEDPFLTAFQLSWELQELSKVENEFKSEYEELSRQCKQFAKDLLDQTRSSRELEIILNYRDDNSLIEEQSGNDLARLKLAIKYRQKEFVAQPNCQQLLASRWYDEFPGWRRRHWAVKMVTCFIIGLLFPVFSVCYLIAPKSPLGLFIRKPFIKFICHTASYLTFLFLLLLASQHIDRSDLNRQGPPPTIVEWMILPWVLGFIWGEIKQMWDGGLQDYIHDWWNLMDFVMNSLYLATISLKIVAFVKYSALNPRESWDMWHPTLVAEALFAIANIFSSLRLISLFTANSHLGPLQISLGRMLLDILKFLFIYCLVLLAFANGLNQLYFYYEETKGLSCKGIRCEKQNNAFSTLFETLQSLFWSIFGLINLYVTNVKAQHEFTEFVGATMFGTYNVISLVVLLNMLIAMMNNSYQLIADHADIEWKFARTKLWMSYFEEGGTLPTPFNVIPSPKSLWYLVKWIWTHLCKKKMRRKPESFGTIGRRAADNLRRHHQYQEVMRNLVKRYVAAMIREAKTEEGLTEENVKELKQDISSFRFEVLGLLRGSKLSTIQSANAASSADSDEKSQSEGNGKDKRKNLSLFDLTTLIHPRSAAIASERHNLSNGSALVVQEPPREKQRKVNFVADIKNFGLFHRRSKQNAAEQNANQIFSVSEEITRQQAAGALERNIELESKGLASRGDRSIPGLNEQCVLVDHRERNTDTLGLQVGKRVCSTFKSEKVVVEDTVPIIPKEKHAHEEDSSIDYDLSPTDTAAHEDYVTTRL

c1ccc(C2(CN3CCNC[C@H]3Cc3cccc4ccccc34)CC2)cc1
active: activation [1] 161% | activation [13] 5.82%
inactive: outcome [2] | outcome [3] | outcome [4] | outcome [5] | outcome [6] | outcome [7] | outcome [8] | outcome [9] | outcome [10] | outcome [11] | outcome [12] | outcome [14] | outcome [15] | outcome [16] | outcome [17]

O=C(/C=C/c1ccc(Cl)cc1)N(Cc1ccccc1)C1CCS(=O)(=O)C1 (stereo not given)
inactive: outcome [1] | outcome [2] | outcome [3] | outcome [4] | outcome [5] | outcome [6] | outcome [7] | outcome [8] | outcome [9] | outcome [10] | outcome [11] | outcome [12] | outcome [13] | outcome [14] | outcome [16] | outcome [17]
active: potentiation [15] 15.5%

Cc1ccc(Nc2nc3ccccc3[nH]2)nc1
inactive: outcome [1] | outcome [2] | outcome [3] | outcome [4] | outcome [5] | outcome [6] | outcome [7] | outcome [8] | outcome [9] | outcome [10] | outcome [11] | outcome [12] | outcome [13] | outcome [14] | outcome [15] | outcome [16] | outcome [17]

Cc1oc(-c2ccc(Cl)cc2)nc1CS(=O)CC(=O)NCCCN(C)C1CCCCC1 (stereo not given)
inactive: outcome [1] | outcome [2] | outcome [3] | outcome [4] | outcome [5] | outcome [6] | outcome [7] | outcome [8] | outcome [9] | outcome [10] | outcome [11] | outcome [12] | outcome [13] | outcome [14] | outcome [15] | outcome [16] | outcome [17]

CCc1cc(=O)oc2c(CNCc3ccccc3F)c(O)c(Cl)cc12
inactive: outcome [1] | outcome [2] | outcome [3] | outcome [4] | outcome [5] | outcome [6] | outcome [7] | outcome [8] | outcome [9] | outcome [10] | outcome [11] | outcome [12] | outcome [13] | outcome [14] | outcome [15] | outcome [16] | outcome [17]

COC(=O)CSc1nnc(CNS(=O)(=O)c2ccc(Br)cc2)n1C
inactive: outcome [1] | outcome [2] | outcome [3] | outcome [4] | outcome [5] | outcome [6] | outcome [7] | outcome [8] | outcome [9] | outcome [10] | outcome [11] | outcome [12] | outcome [13] | outcome [14] | outcome [15] | outcome [16] | outcome [17]

COc1ccccc1N1CCN(c2ncc(C(=O)N3CCN(c4cccc(Cl)c4)CC3)c3ccccc23)CC1
inactive: outcome [1] | outcome [2] | outcome [3] | outcome [4] | outcome [5] | outcome [6] | outcome [7] | outcome [8] | outcome [9] | outcome [10] | outcome [11] | outcome [12] | outcome [13] | outcome [14] | outcome [16] | outcome [17]
active: potentiation [15] 13.4%

CC(=O)Cn1ncc(N2CCOCC2)cc1=O
inactive: outcome [1] | outcome [2] | outcome [3] | outcome [4] | outcome [5] | outcome [6] | outcome [7] | outcome [8] | outcome [9] | outcome [10] | outcome [11] | outcome [12] | outcome [13] | outcome [14] | outcome [15] | outcome [16] | outcome [17]

CCOC(=O)C1CCN(c2nc3ccccc3nc2C(C#N)C(=O)OCCOC)CC1 (stereo not given)
inactive: outcome [1] | outcome [2] | outcome [3] | outcome [4] | outcome [5] | outcome [6] | outcome [7] | outcome [8] | outcome [9] | outcome [10] | outcome [11] | outcome [12] | outcome [13] | outcome [14] | outcome [15] | outcome [16] | outcome [17]

C=CCn1c(SCC(=O)c2ccc(NS(=O)(=O)c3ccccc3)cc2)nnc1-c1cccs1
active: potentiation [15] 14%
inactive: outcome [1] | outcome [2] | outcome [3] | outcome [4] | outcome [5] | outcome [6] | outcome [7] | outcome [8] | outcome [9] | outcome [10] | outcome [11] | outcome [12] | outcome [13] | outcome [14] | outcome [16] | outcome [17]

Cc1ccc(CNC(=O)CSc2nc(=O)n3ccccc3n2)cc1
inactive: outcome [1] | outcome [2] | outcome [3] | outcome [4] | outcome [5] | outcome [6] | outcome [7] | outcome [8] | outcome [9] | outcome [10] | outcome [11] | outcome [12] | outcome [13] | outcome [14] | outcome [15] | outcome [16] | outcome [17]

CCOC(=O)C1=C(C)N(C)C(=S)NC1c1cccc(Cl)c1Cl (stereo not given)
inactive: outcome [1] | outcome [2] | outcome [3] | outcome [5] | outcome [6] | outcome [7] | outcome [8] | outcome [9] | outcome [10] | outcome [11] | outcome [12] | outcome [13] | outcome [14] | outcome [15] | outcome [16] | outcome [17]
active: potentiation [4] 25%

Oc1c(Br)cc(C2N=C(c3ccccc3Cl)NO2)cc1Br (stereo not given)
inactive: outcome [1] | outcome [2] | outcome [3] | outcome [4] | outcome [5] | outcome [6] | outcome [7] | outcome [8] | outcome [9] | outcome [10] | outcome [11] | outcome [12] | outcome [13] | outcome [14] | outcome [15] | outcome [16] | outcome [17]

O=C(c1cc2cc(Br)cc(Br)c2oc1=O)N1CCCC1
active: potentiation [15] 15.8%
inactive: outcome [1] | outcome [2] | outcome [3] | outcome [4] | outcome [5] | outcome [6] | outcome [7] | outcome [8] | outcome [9] | outcome [10] | outcome [11] | outcome [12] | outcome [13] | outcome [14] | outcome [16] | outcome [17]

COc1ccc(C2C(O)C(c3c[nH]c4ccccc34)=NN2C(=O)CCl)cc1 (stereo not given)
active: potentiation [4] 36% | potentiation [15] 28.9%
inactive: outcome [1] | outcome [2] | outcome [3] | outcome [5] | outcome [6] | outcome [7] | outcome [8] | outcome [9] | outcome [10] | outcome [11] | outcome [12] | outcome [13] | outcome [14] | outcome [16] | outcome [17]
